According to PubChem BioAssay:
Active and inactive are the calls of the source.

Legend:
[1] = tested on: PRMT1 (protein arginine N-methyltransferase 1); assay: PRMT1 binders on small-molecule microarrays, primary screen, biochemical, small-molecule microarray, 635 nm fluorescence (AID 1088); conditions: small-molecule microarray binding, higher = more signal;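 further: binding of Prmt1 protein to compounds spotted on small-molecule microarray slides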
[2] = yeast growth modulation, basal conditions, primary screen, YJM789 clinical isolate, OD600, 24 h (AID 1089);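 further: growth of clinical yeast isolate S. cerevisiae YJM 789 seeded 1000 cells per well; test concentration not given here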; conditions: S. cerevisiae YJM789 growth, higher = more signal, called active from +8 up or from −8 down
[3] = fission yeast growth modulation, primary screen, strain 972, OD600, 24 h, no modulator (AID 1090);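 further: basal condition with compound alone and no growth modifier present; test concentration not given here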; conditions: S. pombe 972 growth, higher = more signal, called active from +8 up or from −8 down
[4] = S. cerevisiae growth modulation with rapamycin, primary screen, strain BY4716, OD600, 96 h (AID 1091); conditions: higher = more signal, called active from +8 up or from −8 down; further: test concentration not given here
[5] = target: Torsin-1A-interacting protein 2 (Homo sapiens) (UniProt Q8NFQ8); assay: LULL1 binders on small-molecule microarray, primary screen, cell lysate, human LULL1 lysate, 635/667 nm fluorescence (AID 1092); conditions: hLULL1 lysate binding, 635 nm fluorescence, higher = more signal;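 further: probe is lysate of COS7 cells overexpressing human LULL1; score merges per-feature 667 nm fluorescence with signal-to-noise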
[6] = E. coli growth modulation, two-sided OD650, primary screen, E. coli filamentation project, strain DRC41, 24 h (AID 1093); conditions: OD650, 24 h, higher = more signal, called active from +8 up or from −8 down;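 further: MC1000 strain lacking acrAB efflux and sulA so SOS filamentation is blocked; test concentration not given here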
[7] = small-molecule microarray binders of probe aLefty2, primary screen, biochemical, biotinylated probe, 635/667 nm fluorescence (AID 1094); conditions: higher = more signal;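 further: score merges spot fluorescence near 667 nm with spot signal-to-noise ratio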
[8] = tested on: Noggin (protein binding on small-molecule microarray); assay: Noggin binders on small-molecule microarray, primary screen, biochemical, 635/667 nm fluorescence (AID 1095); conditions: 635 nm fluorescence, higher = more signal;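 further: score merges 667 nm feature fluorescence with signal to noise over triplicate slides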
[9] = target: Neurogenic locus notch homolog protein 3 (Homo sapiens) (UniProt Q9UM47); assay: NOTCH3 binders on small-molecule microarray, primary screen, biochemical, 635/667 nm fluorescence (AID 1096); conditions: NOTCH3 binding, 635 nm fluorescence, higher = more signal
[10] = small-molecule microarray binders of probe aEGFR, primary screen, biochemical, biotinylated probe, 635/667 nm fluorescence (AID 1097); conditions: higher = more signal;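 further: probe is a biotinylated anti-EGFR antibody binding compounds printed on slides; score combines fluorescence near 667 nm and signal to noise of each spot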
[11] = tested on: Plasmodium falciparum Sir2 (PF13_0152, Sir2A); assay: pfSir2 binders on small-molecule microarrays, primary screen, biochemical, small-molecule microarray, 635 nm fluorescence (AID 1098); conditions: small-molecule microarray binding, fluorescence 635 nm; higher = more signal;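 further: score merges spot fluorescence intensity with its signal-to-noise ratio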
[12] = small-molecule microarray binders of probe aDKK1, primary screen, biochemical, biotinylated probe, 635/667 nm fluorescence (AID 1099); conditions: higher = more signal;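 further: score merges 667nm spot fluorescence with signal to noise across triplicate slides; reference of the scale not given here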
[13] = small-molecule microarray binders of probe aCHRDL2, primary screen, biochemical, biotinylated probe, 635/667 nm fluorescence (AID 1100); conditions: higher = more signal
[14] = splicing luciferase reporter signal modulators, primary screen, spliceosome inhibition project, cell-based, HEK293, splice +/- reporter (AID 1101); conditions: luminescence, 24 h, higher = more signal, called active from +8 up or from −8 down;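 further: HEK293 cells carrying a splicing-competent luciferase reporter gene; test concentration not given here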
[15] = target: Fibroblast growth factor 10 (Homo sapiens) (UniProt O15520); assay: FGF10 binders on small-molecule microarrays, primary screen, biochemical, small-molecule microarray, 635 nm fluorescence (AID 1102); conditions: FGF10 binding, fluorescence 635 nm, higher = more signal
[16] = tested on: glycogen synthase kinase-3 (GSK3A per assay name; protocol says GSK3B); assay: GSK3 binders on small-molecule microarrays, primary screen, biochemical, small-molecule microarray, 635 nm fluorescence, GSK3A (AID 1103); conditions: small-molecule microarray binding, fluorescence 635 nm; higher = more signal; further: the record names both GSK3A and GSK3B
[17] = target: Epidermal growth factor receptor (Homo sapiens) (UniProt P00533); assay: EGFR binders on small-molecule microarrays, primary screen, biochemical, small-molecule microarray, 635 nm fluorescence (AID 1104); conditions: EGFR binding, higher = more signal;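 further: score merges 667 nm emission intensity with spot signal to noise over triplicate slides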
[18] = target: Follistatin-related protein 3 (Homo sapiens) (UniProt O95633); assay: FSTL3 binders on small-molecule microarrays, primary screen, biochemical, small-molecule microarray, 635 nm fluorescence (AID 1105); conditions: FSTL3 binding, higher = more signal;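 further: score merges emission near 667 nm and signal to noise per printed spot across three slides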
[19] = target: Dickkopf-related protein 1 (Homo sapiens) (UniProt O94907); assay: DKK1 binders on small-molecule microarrays, primary screen, biochemical, small-molecule microarray, 635 nm fluorescence scan (AID 1106); conditions: DKK1 binding, higher = more signal;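 further: score merges emission near 667 nm with signal to noise over three replicate slides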
[20] = tested on: Inhibin beta A chain (activin A); assay: INHBA (activin A) binders on microarrays, primary screen, biochemical, small-molecule microarray, 635 nm fluorescence scan (AID 1107); conditions: small-molecule microarray binding, higher = more signal;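 further: mouse activin A protein probed at 4.33 µg/mL on printed slides; score merges bound-protein fluorescence near 667 nm with spot signal-to-noise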

Sequence of Fibroblast growth factor 10 (Homo sapiens) (O15520 whole entry, looked up): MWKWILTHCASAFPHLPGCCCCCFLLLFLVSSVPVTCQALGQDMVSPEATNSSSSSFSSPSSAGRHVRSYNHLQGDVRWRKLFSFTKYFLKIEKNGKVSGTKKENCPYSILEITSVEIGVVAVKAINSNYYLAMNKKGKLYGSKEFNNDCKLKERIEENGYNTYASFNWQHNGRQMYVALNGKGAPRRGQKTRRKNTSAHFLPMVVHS
Sequence of Dickkopf-related protein 1 (Homo sapiens) (O94907 whole entry, looked up): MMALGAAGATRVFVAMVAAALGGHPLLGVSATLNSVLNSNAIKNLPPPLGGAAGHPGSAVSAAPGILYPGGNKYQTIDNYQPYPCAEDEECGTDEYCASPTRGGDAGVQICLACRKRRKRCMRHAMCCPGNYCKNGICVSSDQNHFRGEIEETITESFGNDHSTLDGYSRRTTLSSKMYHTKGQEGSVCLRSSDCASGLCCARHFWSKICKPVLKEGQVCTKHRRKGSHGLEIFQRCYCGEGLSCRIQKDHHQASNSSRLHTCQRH
Sequence of Neurogenic locus notch homolog protein 3 (Homo sapiens) (Q9UM47 whole entry, looked up): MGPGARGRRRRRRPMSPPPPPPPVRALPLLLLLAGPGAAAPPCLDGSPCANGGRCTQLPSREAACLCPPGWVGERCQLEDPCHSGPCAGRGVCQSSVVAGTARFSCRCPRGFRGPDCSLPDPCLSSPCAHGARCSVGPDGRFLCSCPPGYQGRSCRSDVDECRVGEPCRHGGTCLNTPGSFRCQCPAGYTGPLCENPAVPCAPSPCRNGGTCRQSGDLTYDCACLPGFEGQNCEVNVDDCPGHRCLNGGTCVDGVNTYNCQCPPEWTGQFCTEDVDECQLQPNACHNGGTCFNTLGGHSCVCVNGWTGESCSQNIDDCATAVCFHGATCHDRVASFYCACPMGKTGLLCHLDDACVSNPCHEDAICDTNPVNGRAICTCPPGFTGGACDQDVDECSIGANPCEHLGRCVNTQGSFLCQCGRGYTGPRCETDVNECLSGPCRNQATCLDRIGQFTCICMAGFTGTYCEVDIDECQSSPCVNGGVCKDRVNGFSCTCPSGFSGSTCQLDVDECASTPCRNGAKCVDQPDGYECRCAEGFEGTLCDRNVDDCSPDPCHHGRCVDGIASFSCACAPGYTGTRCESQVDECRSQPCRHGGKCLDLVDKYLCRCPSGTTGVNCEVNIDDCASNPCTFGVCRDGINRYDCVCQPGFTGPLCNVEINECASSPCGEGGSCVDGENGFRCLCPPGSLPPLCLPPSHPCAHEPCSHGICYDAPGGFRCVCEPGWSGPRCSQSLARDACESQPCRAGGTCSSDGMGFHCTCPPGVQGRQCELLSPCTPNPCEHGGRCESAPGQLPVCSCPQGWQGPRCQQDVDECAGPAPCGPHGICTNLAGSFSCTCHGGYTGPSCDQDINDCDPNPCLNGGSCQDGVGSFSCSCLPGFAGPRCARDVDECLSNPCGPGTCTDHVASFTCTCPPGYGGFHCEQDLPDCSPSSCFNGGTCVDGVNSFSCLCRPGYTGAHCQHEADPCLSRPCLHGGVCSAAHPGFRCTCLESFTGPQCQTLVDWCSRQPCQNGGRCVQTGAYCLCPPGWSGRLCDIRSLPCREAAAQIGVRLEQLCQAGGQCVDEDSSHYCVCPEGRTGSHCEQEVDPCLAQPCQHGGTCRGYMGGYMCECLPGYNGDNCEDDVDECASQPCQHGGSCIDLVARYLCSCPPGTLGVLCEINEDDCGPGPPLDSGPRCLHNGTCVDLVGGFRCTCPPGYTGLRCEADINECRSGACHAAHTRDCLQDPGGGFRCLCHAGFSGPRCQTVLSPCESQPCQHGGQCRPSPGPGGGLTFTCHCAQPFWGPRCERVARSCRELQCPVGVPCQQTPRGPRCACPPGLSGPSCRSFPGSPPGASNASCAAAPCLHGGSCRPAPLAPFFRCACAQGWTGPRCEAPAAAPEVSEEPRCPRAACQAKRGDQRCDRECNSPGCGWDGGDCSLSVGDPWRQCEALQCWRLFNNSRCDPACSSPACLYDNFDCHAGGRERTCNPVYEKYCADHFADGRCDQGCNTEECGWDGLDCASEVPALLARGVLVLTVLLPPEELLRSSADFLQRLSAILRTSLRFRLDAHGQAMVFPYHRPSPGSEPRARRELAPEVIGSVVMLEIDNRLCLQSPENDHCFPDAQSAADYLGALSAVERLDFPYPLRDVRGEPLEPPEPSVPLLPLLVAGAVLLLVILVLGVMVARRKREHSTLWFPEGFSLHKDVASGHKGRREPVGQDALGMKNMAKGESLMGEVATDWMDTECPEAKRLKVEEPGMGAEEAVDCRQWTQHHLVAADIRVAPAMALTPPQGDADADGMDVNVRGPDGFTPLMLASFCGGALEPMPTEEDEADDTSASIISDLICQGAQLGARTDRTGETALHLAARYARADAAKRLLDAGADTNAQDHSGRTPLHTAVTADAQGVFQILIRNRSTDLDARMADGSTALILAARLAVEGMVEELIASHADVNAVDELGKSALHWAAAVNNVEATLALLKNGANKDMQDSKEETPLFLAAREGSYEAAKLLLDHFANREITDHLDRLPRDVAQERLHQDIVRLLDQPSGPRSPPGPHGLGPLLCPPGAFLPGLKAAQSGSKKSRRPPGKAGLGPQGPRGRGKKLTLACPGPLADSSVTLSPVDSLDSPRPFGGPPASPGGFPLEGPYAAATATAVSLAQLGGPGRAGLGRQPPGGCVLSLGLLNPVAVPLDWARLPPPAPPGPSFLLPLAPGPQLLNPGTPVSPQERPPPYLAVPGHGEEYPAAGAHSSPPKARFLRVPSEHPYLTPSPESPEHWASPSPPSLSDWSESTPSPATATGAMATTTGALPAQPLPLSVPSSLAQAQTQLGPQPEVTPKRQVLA
Sequence of Torsin-1A-interacting protein 2 (Homo sapiens) (Q8NFQ8 whole entry, looked up): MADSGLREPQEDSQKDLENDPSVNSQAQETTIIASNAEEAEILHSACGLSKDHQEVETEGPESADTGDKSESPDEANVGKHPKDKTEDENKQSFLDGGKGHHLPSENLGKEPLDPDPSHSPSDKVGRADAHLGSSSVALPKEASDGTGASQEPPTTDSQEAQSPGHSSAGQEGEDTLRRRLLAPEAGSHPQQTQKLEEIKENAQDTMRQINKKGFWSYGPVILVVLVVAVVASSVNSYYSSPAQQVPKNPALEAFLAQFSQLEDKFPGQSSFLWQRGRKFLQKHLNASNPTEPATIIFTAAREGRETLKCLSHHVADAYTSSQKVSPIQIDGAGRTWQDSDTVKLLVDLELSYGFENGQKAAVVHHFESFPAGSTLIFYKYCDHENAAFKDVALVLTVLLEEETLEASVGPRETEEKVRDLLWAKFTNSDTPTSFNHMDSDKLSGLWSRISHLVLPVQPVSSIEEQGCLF
Sequence of Follistatin-related protein 3 (Homo sapiens) (O95633 whole entry, looked up): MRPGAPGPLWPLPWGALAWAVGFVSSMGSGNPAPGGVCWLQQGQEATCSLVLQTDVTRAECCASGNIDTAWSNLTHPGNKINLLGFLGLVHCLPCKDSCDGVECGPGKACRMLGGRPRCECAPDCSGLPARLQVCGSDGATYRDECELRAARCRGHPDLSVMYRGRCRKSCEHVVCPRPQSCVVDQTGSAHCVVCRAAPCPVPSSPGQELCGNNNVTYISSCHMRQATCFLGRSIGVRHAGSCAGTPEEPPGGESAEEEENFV
Sequence of Epidermal growth factor receptor (Homo sapiens) (P00533 whole entry, looked up): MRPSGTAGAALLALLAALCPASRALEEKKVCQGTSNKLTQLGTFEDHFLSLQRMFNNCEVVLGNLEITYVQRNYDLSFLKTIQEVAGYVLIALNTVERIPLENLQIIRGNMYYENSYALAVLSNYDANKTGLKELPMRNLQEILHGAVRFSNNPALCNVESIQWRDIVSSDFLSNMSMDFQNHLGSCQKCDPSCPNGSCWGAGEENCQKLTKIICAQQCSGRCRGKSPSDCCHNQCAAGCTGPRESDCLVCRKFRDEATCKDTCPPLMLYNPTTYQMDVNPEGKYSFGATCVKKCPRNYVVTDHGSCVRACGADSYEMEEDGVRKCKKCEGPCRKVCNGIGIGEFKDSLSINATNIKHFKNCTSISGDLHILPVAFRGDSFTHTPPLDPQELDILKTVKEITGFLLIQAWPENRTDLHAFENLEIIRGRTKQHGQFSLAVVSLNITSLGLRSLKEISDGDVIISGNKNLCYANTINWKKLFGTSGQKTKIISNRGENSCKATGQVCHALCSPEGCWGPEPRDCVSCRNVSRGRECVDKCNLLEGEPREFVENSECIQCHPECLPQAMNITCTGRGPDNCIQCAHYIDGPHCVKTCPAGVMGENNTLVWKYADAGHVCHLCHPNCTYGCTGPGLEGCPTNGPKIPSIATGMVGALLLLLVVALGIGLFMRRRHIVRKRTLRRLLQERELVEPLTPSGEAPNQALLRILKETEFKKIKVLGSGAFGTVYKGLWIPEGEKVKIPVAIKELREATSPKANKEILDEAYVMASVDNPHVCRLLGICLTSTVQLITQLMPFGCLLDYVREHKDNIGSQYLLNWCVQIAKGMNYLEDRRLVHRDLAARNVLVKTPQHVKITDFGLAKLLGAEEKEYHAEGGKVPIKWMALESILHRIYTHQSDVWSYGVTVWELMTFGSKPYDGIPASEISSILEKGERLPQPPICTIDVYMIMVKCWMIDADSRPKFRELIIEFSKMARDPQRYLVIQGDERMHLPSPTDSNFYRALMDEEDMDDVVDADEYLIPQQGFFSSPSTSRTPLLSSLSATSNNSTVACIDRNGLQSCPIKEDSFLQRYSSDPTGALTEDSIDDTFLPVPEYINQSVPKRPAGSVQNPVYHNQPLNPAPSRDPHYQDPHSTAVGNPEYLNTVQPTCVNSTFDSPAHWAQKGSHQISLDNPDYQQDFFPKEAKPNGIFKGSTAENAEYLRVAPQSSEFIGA

| SMILES | composite z-score [1] | z-score [2] | z-score [3] | z-score [4] | composite z-score [5] | z-score [6] | composite z-score [7] | composite z-score [8] | composite z-score [9] | composite z-score [10] | composite z-score [11] | composite z-score [12] | composite z-score [13] | z-score [14] | composite z-score [15] | composite z-score [16] | composite z-score [17] | composite z-score [18] | composite z-score [19] | composite z-score [20] |
| --- | --- | --- | --- | --- | --- | --- | --- | --- | --- | --- | --- | --- | --- | --- | --- | --- | --- | --- | --- | --- |
| C=CC1c2cc(O)c(OC)cc2CCN1Cc1cc2c(cc1Br)OCO2 (stereo not given) | 1.25 | -17.7 (active) | -19.8 (active) | -1.33 (inactive) | 2.51 | -2 (inactive) | 0.386 | 0.289 | 0.435 | -0.132 | 1.59 | 0.276 | 1.04 | 0.203 (inactive) | -0.0398 | -0.277 | 0.0492 | 0.327 | 0.565 | 1.9 |
| O=C(NCC(F)(F)F)[C@@H]1c2ccccc2C(=O)N(Cc2cc(F)cc(C(F)(F)F)c2)[C@H]1c1ccc(CO)cc1 | -0.264 | 0.0042 (inactive) | -0.793 (inactive) | 0.29 (inactive) | 2.29 | 0.463 (inactive) | -0.0998 | -1.08 | -1.13 | -0.278 | 0.251 | -0.0632 | 0.941 | 0.408 (inactive) | -0.788 | -0.587 | -1.12 | -1.29 | -1.39 | -0.53 |
| COc1ccc(NC(=O)O[C@H]2[C@H](OC(=O)Nc3ccccc3)[C@H](OC(=O)Nc3ccccc3)[C@@H](OC)O[C@@H]2CO)cc1 | 1.55 | 0.855 (inactive) | 0.887 (inactive) | 3.25 (inactive) | 2.66 | -0.873 (inactive) | 0.31 | 0.691 | 0.989 | 0.644 | 1.58 | 0.891 | 0.816 | -0.0162 (inactive) | 1.27 | 1.07 | -0.171 | 0.806 | 0.426 | 0.593 |
| COCCCNC(=O)[C@@]1(Cc2ccccc2CN=[N+]=[N-])N=C(c2ccc(OCCCO)cc2)O[C@H]1c1ccccc1 | 1.54 | 1.06 (inactive) | 1.04 (inactive) | 11.6 (active) | 3.26 | 0.261 (inactive) | 0.0235 | 1.13 | 1.12 | -0.0267 | 1.06 | 0.432 | 0.825 | -0.645 (inactive) | 1.31 | 0.235 | -0.331 | 0.561 | -0.497 | 0.31 |
| CO[C@H]1O[C@H](CO)[C@@H](OC(=O)Nc2ccc3c(c2)OCO3)[C@H](OC(=O)c2cc3ccccc3[nH]2)[C@H]1OC(=O)c1cc2ccccc2[nH]1 | 0.391 | -2.1 (inactive) | -0.908 (inactive) | 0.489 (inactive) | -0.33 | 0.382 (inactive) | 0.0204 | 0.111 | 0.123 | -0.0828 | 0.787 | -0.0268 | -0.161 | -1.87 (inactive) | 0.247 | -0.0406 | -0.194 | 0.238 | 0.283 | 1.46 |
| C=CCOC(=O)[C@H]1[C@@H]2C(=O)O[C@@H](c3ccccc3)[C@@H](c3ccccc3)N2[C@@H](c2ccc(OCCOC(=O)[C@H]3C[C@H]4C(=O)N[C@@H](CCCCNC(C)=O)C(=O)N4[C@H]3c3ccc(O)cc3)cc2)[C@]12C(=O)Nc1ccccc12 | 1.54 | -5.42 (inactive) | -1.54 (inactive) | 0.491 (inactive) | 2.27 | 3.05 (inactive) | 0.0557 | 1.63 | 0.991 | -0.0509 | 0.611 | 0.258 | 0.493 | -1.18 (inactive) | 0.776 | 1.28 | 0.915 | 0.932 | 1.31 | 0.351 |
| CC(CO)N1C(=O)[C@@H]2[C@H]3C(=O)OCC=C[C@H]3OC23C=CCN(CCN2CCOCC2)C(=O)[C@@H]13 (stereo not given in full) | 0.658 | -0.792 (inactive) | -0.968 (inactive) | -0.268 (inactive) | -0.986 | -0.909 (inactive) | -0.33 | 0.169 | 0.0282 | -0.0828 | 1.12 | -0.373 | -0.646 | 0.497 (inactive) | -0.199 | 0.248 | -0.101 | 0.152 | 0.439 | 0.777 |
| COCCOC(=O)N1C(=O)[C@@]2(c3cc(C#CC4=CCCCC4)ccc31)[C@H](C(=O)N1CCCCCCC1)[C@H]1C(=O)O[C@H](c3ccccc3)[C@H](c3ccccc3)N1[C@@H]2c1ccc(O)cc1 | 1.56 | -1.17 (inactive) | 0.509 (inactive) | 0.983 (inactive) | 2.88 | 1.53 (inactive) | 0.295 | 0.795 | 0.807 | 0.0383 | 0.376 | 0.923 | 1 | -0.802 (inactive) | 0.277 | 0.409 | 0.285 | 0.735 | 0.163 | 1.41 |
| C=CCOC(=O)[C@H]1[C@@H]2C(=O)O[C@@H](c3ccccc3)[C@@H](c3ccccc3)N2[C@@H](c2ccc(OCCOC(=O)[C@@H]3C[C@@H]4C(=O)N[C@@H](CCCCNC(C)=O)C(=O)N4[C@@H]3c3ccc(O)cc3)cc2)[C@]12C(=O)Nc1ccc(I)cc12 | 1.52 | 1.29 (inactive) | 0.145 (inactive) | 4.21 (inactive) | 1.88 | -0.289 (inactive) | 0.0594 | 1.19 | 0.981 | 0.117 | 0.95 | 0.0153 | 0.127 | -0.151 (inactive) | 1.33 | 1.27 | 1.08 | 1.3 | 0.789 | 0.732 |
